Screening results deposited in PubChem by Zoeller Lab, School of Medicine, Boston University.
PL synth Enamine = animal cell phospholipid biosynthesis inhibition, Enamine screen; ZR-82 CHO cells, pyrene fatty acid UV survival, CellTiter Blue; peroxisome-deficient CHO-K1 mutant line; plus DGAT-1, DGAT-2 and ACAT inhibitors; calls only at 10 µM; 20,000 compounds, 0.4% hits; AID 1347385;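 active means cell survival signal 2 SD away from solvent-only control wells, confirmed on one or two retests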;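 further: 3 h compound exposure then viability read about one day after UV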
Numbers without * were called inactive. This excerpt belongs to a sample that is enriched for hits.

Screening Cc1ccc(-c2nc(-c3ccc(Br)cc3)no2)cc1 returned PL synth Enamine inactive.
COC(=O)c1ccc(COC(=O)CN2C(=O)NC3(CC(C)CC(C)(C)C3)C2=O)o1 (configuration not stated) was read as PL synth Enamine inactive.
For Cc1cc(C(C)(C)C)cc(C)c1CSc1nc(=S)c2ccccc2[nH]1 the results were PL synth Enamine inactive.
Oc1ccc(/C=N/N=C/C2=C(N3CCOCC3)C(=C\c3ccccc3)/CC2)c(O)c1 was read as PL synth Enamine inactive.
Cc1cccc(N=P2(N3CCOCC3)C3=C(N4CCOCC4)CC(C)(C)CC3=NN2c2ccccc2)c1C (configuration not stated) was read as PL synth Enamine inactive.
Cc1[nH]c2ccccc2c1N=Nc1ccc(SC(F)F)cc1 was read as PL synth Enamine active.
FC(F)Oc1ccc(NC(=S)NC2CCCCCCC2)cc1 was read as PL synth Enamine active.
`S=C(NCC1CCCO1)N/N=C/c1c[nH]c2ccccc12` (configuration not stated) gave PL synth Enamine inactive.
CN(C)S(=O)(=O)N1CCN(c2ccc([N+](=O)[O-])c(NC3CC3)c2)CC1 was read as PL synth Enamine inactive.
Cn1c(-c2ccc(Cl)cc2Cl)[n+](C)c2ccccc21 was read as PL synth Enamine inactive.
`CCOC(=O)c1c(N=CN(C)C)sc(C(=O)OC)c1C` gave PL synth Enamine inactive.
O=[N+]([O-])c1ccc(N/N=C/c2ccc(-n3nncc3C34CC5CC(CC(C5)C3)C4)cc2)cc1 was read as PL synth Enamine active.
`FC(F)Sc1nc(-c2ccccc2)c(-c2ccccc2)n1C(F)F` gave PL synth Enamine inactive.
`Cc1c(C2Sc3ccccc3NC2=O)c2ccccn2c1C1Sc2ccccc2NC1=O` (configuration not stated) gave PL synth Enamine active.
Screening C=CCNC(=S)Nc1ccc(F)c(Cl)c1 returned PL synth Enamine inactive.
CN(C)S(=O)(=O)c1ccc(Cl)c(N=Nc2sc(N)nc2-c2cc(F)ccc2F)c1 was read as PL synth Enamine inactive.
CN1/C(=C\C=Nc2c(F)c(F)c(F)c(F)c2F)C(C)(C)c2ccccc21 was read as PL synth Enamine inactive.
For CC(Oc1ccccc1F)c1n[nH]c(=S)o1 (configuration not stated) the results were PL synth Enamine inactive.
For CN1CN=C2SC3(COC(c4ccncc4)OC3)C(=O)N2C1 (configuration not stated) the results were PL synth Enamine inactive.
For CN(C)c1ccc(/C=C2\CCC(=C3SCCS3)C2=O)cc1 the results were PL synth Enamine inactive.
`Cc1cc(NC(=O)CSc2nnc(NC3CC3)s2)no1` gave PL synth Enamine inactive.
C[n+]1ccccc1N1CCN(C(c2ccccc2)c2ccccc2)CC1 was read as PL synth Enamine inactive.
`c1ccc2c(c1)ncn2CN1CCCCC1` gave PL synth Enamine inactive.
For FC(F)(F)c1cccc(/C=N/Nc2nncc3ccccc23)c1 the results were PL synth Enamine inactive.
For C=CCOC(=O)CC1Sc2ccccc2NC1=O (configuration not stated) the results were PL synth Enamine inactive.
For O=C(CCC(=O)c1cccs1)OCC(=O)C12CC3CC(CC(C3)C1)C2 the results were PL synth Enamine inactive.
For Cc1cc([N+](=O)[O-])ccc1NP1(=O)/C(=C2/N(C)c3ccccc3C2(C)C)C=NN1c1ccccc1 (configuration not stated) the results were PL synth Enamine inactive.
`CCOP(=O)(OCC)C1(C)N(C)c2ccc(N=Nc3ccc([N+](=O)[O-])cc3)cc2C1(C)C` (configuration not stated) gave PL synth Enamine active.
Screening Fc1ccc(NN=C2c3ccccc3-c3ccccc32)cc1 returned PL synth Enamine active.
For CCN1C(=Cc2cc(C)[n+](CCCN3CCOCC3)c(C)c2)Sc2ccccc21 the results were PL synth Enamine inactive.
For CN1/C(=C\C=N\N=C2c3ccccc3-c3ccccc32)C(C)(C)c2ccccc21 the results were PL synth Enamine active.
For CCN(CC)c1ccc2c(c1)OC(=O)N(c1ccc(Cl)c(Cl)c1)P2(=Nc1ccc([N+](=O)[O-])cc1)N(CC)CC (configuration not stated) the results were PL synth Enamine inactive.
For Cc1ccc(C(=NS(=O)(=O)c2ccc(C)cc2)NS(=O)(=O)c2ccc(C)cc2)cc1 the results were PL synth Enamine inactive.
For Brc1ccc(-n2c(-c3ccco3)nc3nc4ccccc4nc32)cc1 the results were PL synth Enamine inactive.
For O=S(=O)(c1ccccc1F)N1CCN(S(=O)(=O)c2cccc(Cl)c2Cl)CC1 the results were PL synth Enamine inactive.
`COC(=O)C1=C(C)Nc2c(c(=O)n(C)c(=O)n2C)C1c1sccc1C` (configuration not stated) gave PL synth Enamine inactive.
CN(C)c1ccc(/C=C/c2cccc[n+]2C)cc1 was read as PL synth Enamine inactive.
`Cc1cc(C(=O)CSc2nnc(-c3cccs3)o2)c(C)n1C1CC1` gave PL synth Enamine inactive.
For CCN(CC(=O)NC1CCS(=O)(=O)C1)C(=O)c1ccc(Br)s1 (configuration not stated) the results were PL synth Enamine inactive.
For CCn1c(SCC(=O)c2[nH]c(C)c(C(C)=O)c2C)nc2sc(C)c(C)c2c1=O the results were PL synth Enamine inactive.
`O=[N+]([O-])c1ccc(N/N=C2\CCc3ccccc32)cc1` gave PL synth Enamine active.
CN(C)c1ccc(N=Nc2ccc(S(=O)(=O)O)cc2)cc1 was read as PL synth Enamine inactive.
`O=C(CSc1nnc(SCC(=O)NC2CCCC2)s1)NC1CCCC1` gave PL synth Enamine inactive.
Screening CN(C)c1ccc(N=Nc2ccccc2Br)cc1 returned PL synth Enamine active.
CCn1c(C)cc(C(=O)Cn2cnc3c2c(=O)n(C)c(=O)n3C)c1C was read as PL synth Enamine inactive.
Cc1[nH]c2ccccc2c1N=Nc1ccc2c(c1)OCO2 was read as PL synth Enamine active.
Cc1nn(-c2ccccc2)c(N)c1N=Nc1ccc2ccccc2c1 was read as PL synth Enamine inactive.
Screening CN(C)c1ccc(N=Nc2ccc(SC(F)(F)F)cc2[N+](=O)[O-])cc1 returned PL synth Enamine inactive.
For Cc1cc(-n2c(C)cc(-c3csc(NC4CC4)n3)c2C)no1 the results were PL synth Enamine inactive.
For CN1/C(=C\C=Nc2ccc(I)cc2)C(C)(C)c2ccccc21 the results were PL synth Enamine inactive.
`Clc1ccc(-c2onc3ccc(C#Cc4ccccc4)cc23)cc1` gave PL synth Enamine inactive.
For c1ccc(-c2nnc(-c3ccc4c(c3)OCO4)nc2-c2ccccc2)cc1 the results were PL synth Enamine inactive.
For CC(Nc1cc(N2CCNCC2)ccc1[N+](=O)[O-])C12CC3CC(CC(C3)C1)C2 (configuration not stated) the results were PL synth Enamine active.
For Fc1ccc(NC(=S)NC2CCC(NC(=S)Nc3ccc(F)cc3)CC2)cc1 (configuration not stated) the results were PL synth Enamine inactive.
For CN(C)c1ccc(C=Nc2ccc(F)cc2)cc1 the results were PL synth Enamine inactive.
CCOC(=O)C1=C(COC(=O)Cc2ccsc2)NC(=O)NC1C (configuration not stated) was read as PL synth Enamine inactive.
CCN(CC)S(=O)(=O)c1ccc(N/N=C2\CCSc3ccc(F)cc32)nc1 was read as PL synth Enamine inactive.
Screening Cc1sc2ncnc(NC3CCC(O)CC3)c2c1C (configuration not stated) returned PL synth Enamine inactive.
For Nc1nc(-c2ccccc2)c(N=Nc2ccc3c(c2)OCO3)s1 the results were PL synth Enamine active.
For Cc1nc(N)sc1C the results were PL synth Enamine inactive.
